# Data reported in PubChem BioAssay (EPA / NIEHS).
# Active and inactive are the calls of the source. The calls were made as follows, unless noted: active = hit-call score of the fitted dose curve at least 0.9, where 1 is the maximum; inactive = score below 0.9.
# Key:
# [1] = CCTE_Deisenroth_H295R-HTRF_384WELL_ESTRADIOL: CCTE's H295R-HTRF Assay Evaluation of Estradiol Concentration, Deisenroth Lab (AID 2284361); details: actives raise or lower the signal
# Protocol: CCTE_Deisenroth_H295R-HTRF_384WELL assay is a cell-based, multiplex-readout assay that uses H295R, a human adrenocortical carcinoma cell line, with measurements taken at 48 hours after chemical dosing in a 384-well microplateCCTE_Deisenroth_H295R-HTRF_384WELL_ESTRADIOL is one of 3 assay components calculated in the CCTE_Deisenroth_H295R-HTRF_384WELL assay (2 hormones and 1 viability components). It is designed to make measurements of hormone induction, a form of inducible reporter, as detected with Homogenous Time Resolved Fluorescence immunoassay technology.This assay endpoint, CCTE_Deisenroth_H295R-HTRF_384WELL_ESTRADIOL, was analyzed with bidirectional fitting relative to DMSO as the negative control and baseline of activity. Using a type of inducible reporter, gain or loss-of-signal activity using Homogenous Time Resolved Fluorescence technology was used to understand synthesis of estradiol in the H295R cell line at 48hr of chemical exposure. […]
# Standard operating procedures for the cell culture medium, maintenance, expansion, and cryopreservation of the NCI-H295R adrenocortical carcinoma adherent cell line were adopted directly from guideline specifications7,13. […] Fluorescent endpoint measurements are conducted with a microplate reader equipped with an HTRF-compatible filter set (ex: 320 (10) […]; em: 620 (10) and 665 (10) nM). […]
# [2] = CCTE_Deisenroth_H295R-HTRF_384WELL_TESTOSTERONE: CCTE's H295R-HTRF Assay Evaluation of Testosterone Concentration, Deisenroth Lab (AID 2284373); details: actives raise or lower the signal
# Procedure, shortened: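 H295R cells were acclimated 24 h, then exposed 48 h to nine concentrations (0.001–100 uM final) in technical triplicate, n=5. Testosterone in conditioned medium was measured by HTRF (em 620/665 nm). Fitting was bidirectional versus DMSO; CellTiter-Glo viability ran on the same plates.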
# [3] = CCTE_Deisenroth_H295R-HTRF_384WELL_CTOX: Cytotoxicity Assessment in CCTE's H295R-HTRF Assay, Deisenroth Lab (AID 2284380; active = hit-call score of the fitted dose curve at least 0.9, where 1 is the maximum)
# Procedure, shortened: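 H295R adrenocortical carcinoma cells plated 24 h, then exposed 48 h to nine-point series 0.001–100 uM final, triplicate, n=5. ATP measured by CellTiter-Glo 2.0 luminescence on same plates after medium collection; loss versus DMSO.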
# [4] = Tanguay_ZF_120hpf_MO24: Oregon State University Tanguay Lab 24 Hour Post-fertilization zebrafish Assay for Mortality (AID 2284389)
# Procedure, shortened: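 Dechorionated wild-type zebrafish embryos, 1 per well, statically exposed from 6 hpf at 28C, 0.64% DMSO final. Mortality scored as binary present/absent at 24 hpf by brightfield microscopy, relative to DMSO.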
# [5] = Tanguay_ZF_120hpf_DP24: Oregon State University Tanguay Lab 24 Hour Post-fertilization zebrafish Assay for Delayed Development (AID 2284390)
# Procedure, shortened: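 Dechorionated 5D wild-type zebrafish embryos exposed statically from 6 hpf, one per well, 0.64% DMSO final, 28 C, sealed and dark. Developmental progression scored at 24 hpf by brightfield as binary present/absent; dead embryos excluded.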
# [6] = Tanguay_ZF_120hpf_CRAN: Oregon State University Tanguay Lab 120 Hour Post-fertilization zebrafish Assay for Craniofacial Malformation (AID 2284397)
# Procedure, shortened: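 Dechorionated Tropical 5D wild-type zebrafish embryos, one per well, were statically exposed from 6 to 120 hpf at 28C in 0.64% DMSO, with 5uM trimethyltin chloride as positive control. Craniofacial malformation was scored present/absent by brightfield microscopy, relative to DMSO.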
# [7] = Tanguay_ZF_120hpf_AXIS: Oregon State University Tanguay Lab 120 Hour Post-fertilization zebrafish Assay for Axial Malformation (AID 2284398)
# Procedure, shortened: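 Dechorionated 5D wild-type zebrafish embryos exposed statically, one per well, from 6 to 120 hpf at 28C, 0.64% DMSO. Axial malformation scored as present/absent by brightfield microscopy at 120 hpf; dead embryos not scored.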
smiles,measurement,setting,value
O=[N+]([O-])c1ccc(Oc2ccc(Cl)cc2Cl)cc1,outcome,[1],inactive
same,outcome,[2],inactive
same,outcome,[3],inactive
CC(C)(C)C(O)(CCc1ccc(Cl)cc1)Cn1cncn1 (centres undefined),outcome,[1],inactive
same,AC50,[2],2 µM (active)
CCNS(=O)(=O)C(F)(F)C(F)(F)C(F)(F)C(F)(F)C(F)(F)C(F)(F)C(F)(F)C(F)(F)F,outcome,[4],inactive
same,outcome,[5],inactive
same,AC50,[6],75.6 µM (active)
same,AC50,[7],70.1 µM (active)
